Measured values reported in PubChem BioAssay.
Activity calls are given as the source filed them. Unless noted, how the calls were made is not given here.

How the values were obtained:
[1] = HepG2 liver cancer cell viability effects, profiling panel, resazurin fluorescence, 24 h, PK04 Diversity Set (AID 1172); details: higher = more signal; further: test concentration not given here
[2] = basal S. cerevisiae growth modulation, no modifier, primary screen, OD600, strain BY4716, 24 h, basal condition (AID 1173); details: OD600, 24 h, higher = more signal, called active from +8 up or from −8 down
[3] = MM1S myeloma cell viability, profiling panel, resazurin fluorescence, basal, 24 h, PK04 Diversity Set (AID 1174); details: higher = more signal, called active from +8 up or from −8 down;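 further: MM1S multiple myeloma cell line; test concentration not given here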
[4] = target: Dihydroorotate dehydrogenase (quinone), mitochondrial (Plasmodium falciparum (isolate 3D7)) (UniProt Q08210); assay: PfDHODH enzyme inhibitors, primary screen, biochemical, C-terminal His tag, absorbance 600 nm (AID 1175); details: DCIP absorbance 600 nm, higher = more signal, called active from +8 up or from −8 down;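 further: recombinant parasite enzyme with a five histidine tag at its C terminus; test concentration not given here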
Dihydroorotate dehydrogenase (quinone), mitochondrial (Plasmodium falciparum (isolate 3D7)), sequence (Q08210 whole entry, looked up): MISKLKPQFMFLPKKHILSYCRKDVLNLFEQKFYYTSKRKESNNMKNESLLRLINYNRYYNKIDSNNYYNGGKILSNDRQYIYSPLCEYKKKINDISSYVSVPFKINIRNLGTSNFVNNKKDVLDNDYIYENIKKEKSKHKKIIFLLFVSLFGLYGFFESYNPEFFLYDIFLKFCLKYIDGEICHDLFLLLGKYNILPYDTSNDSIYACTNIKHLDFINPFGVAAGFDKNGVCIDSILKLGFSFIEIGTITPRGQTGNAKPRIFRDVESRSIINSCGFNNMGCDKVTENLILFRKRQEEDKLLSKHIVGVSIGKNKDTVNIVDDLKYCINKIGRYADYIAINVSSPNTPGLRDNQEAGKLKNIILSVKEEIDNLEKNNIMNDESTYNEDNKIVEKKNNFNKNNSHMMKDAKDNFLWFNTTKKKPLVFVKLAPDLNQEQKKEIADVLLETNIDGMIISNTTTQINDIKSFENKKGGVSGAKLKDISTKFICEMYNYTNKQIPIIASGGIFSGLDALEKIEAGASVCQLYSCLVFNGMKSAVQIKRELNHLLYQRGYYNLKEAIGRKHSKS

[5] = P. aeruginosa biofilm formation inhibitors, primary screen, strain PAO1, LB-PBS medium, absorbance 600 nm (AID 1176); further: test concentration not given here; details: P. aeruginosa PAO1 growth/biofilm, A600, 12 h; higher = more signal
[6] = S. cerevisiae RM11-1a growth modifiers, primary screen, strain RM11-1a, OD600, basal, 24 h (AID 1177); details: OD600, 24 h, higher = more signal, called active from +8 up or from −8 down;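 further: cultures grown under basal conditions with no added stressor; test concentration not given here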
[7] = E. coli acrAB mutant growth effects, primary screen, E. coli filamentation inducers, strain DRC39, OD650, 24 h (AID 1178); details: higher = more signal, called active from +8 up or from −8 down;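 further: growth measured as culture turbidity by optical density at 650 nm; test concentration not given here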
[8] = E. coli acrAB mutant growth effects, primary screen, E. coli filamentation inducers, strain DRC39, OD650, 48 h (AID 1179);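 further: screen aims at cell division blockers that make cells filament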; details: E. coli DRC39 delta-acrAB growth, higher = more signal, called active from +8 up or from −8 down
[9] = RPMI8226 myeloma cell viability, profiling panel, resazurin fluorescence, basal, 24 h, PK04 Diversity Set (AID 1180); details: higher = more signal;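 further: RPMI8826 multiple myeloma cell line at 5000 cells per well; test concentration not given here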
[10] = target: E3 ubiquitin-protein ligase XIAP (Homo sapiens) (UniProt P98170); assay: XIAP binders, primary screen, biophysical, small-molecule microarray, fluorescence 635 nm (AID 1181); details: small-molecule microarray binding, higher = more signal;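 further: score merges 667 nm emission and signal to noise over triplicate slides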
E3 ubiquitin-protein ligase XIAP (Homo sapiens), sequence (P98170 whole entry, looked up): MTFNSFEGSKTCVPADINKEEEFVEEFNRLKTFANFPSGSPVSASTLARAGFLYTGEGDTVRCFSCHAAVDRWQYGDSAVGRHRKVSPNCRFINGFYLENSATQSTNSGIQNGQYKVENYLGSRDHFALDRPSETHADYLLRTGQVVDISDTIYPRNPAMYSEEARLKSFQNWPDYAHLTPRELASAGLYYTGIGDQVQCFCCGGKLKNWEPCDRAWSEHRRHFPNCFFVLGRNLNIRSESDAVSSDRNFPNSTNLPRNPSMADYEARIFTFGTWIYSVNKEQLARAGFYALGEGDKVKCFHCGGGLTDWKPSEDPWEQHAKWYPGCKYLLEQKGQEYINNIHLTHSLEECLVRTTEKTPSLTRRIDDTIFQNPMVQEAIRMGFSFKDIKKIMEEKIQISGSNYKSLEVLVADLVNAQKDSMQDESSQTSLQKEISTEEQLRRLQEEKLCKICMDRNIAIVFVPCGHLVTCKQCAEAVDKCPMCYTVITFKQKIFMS

Structure (SMILES)	z-score [1]	z-score [2]	z-score [3]	composite z-score [4]	z-score [5]	z-score [6]	z-score [7]	z-score [8]	z-score [9]	composite z-score [10]
O=C(c1ccccc1)N1Cc2ccccc2C[C@@]2(N=C(c3ccc(OCCCO)cc3)O[C@H]2c2ccccc2)C1=O	-1.51	0.728 (inactive)	-3.22 (inactive)	0.23 (inactive)	1.49 (inactive)	1.39 (inactive)	0.0557 (inactive)	-0.469 (inactive)	-3.73	0.0797
COc1ccc([Si](C)(C)[C@H]2[C@H](CC(=O)N3CCC[C@H]3CO)O[C@@]3(C(=O)N(Cc4cccc(N5CCCCC5=O)c4)c4ccccc43)[C@@H]2C)cc1	0.276	-0.953 (inactive)	-0.0453 (inactive)	-3.28 (inactive)	-0.234 (inactive)	0.64 (inactive)	0.957 (inactive)	0.965 (inactive)	-0.185	-0.0126
COc1ccc([Si](C)(C)[C@@H]2[C@@H](CC(=O)N3CCC[C@H]3CO)O[C@]3(C(=O)N(Cc4cccc(N5C(=O)c6cccc7cccc5c67)c4)c4ccccc43)[C@H]2C)cc1	-0.49	0.313 (inactive)	-1.84 (inactive)	-1.54 (inactive)	0.343 (inactive)	0.0797 (inactive)	0.995 (inactive)	0.787 (inactive)	-1.53	0.0834
O=C1c2ccccc2[C@](Cc2ccccc2I)(C(=O)NCCN2CCOCC2)[C@H](c2ccc(CO)cc2)N1Cc1ccccc1C(F)(F)F	-0.936	-1.14 (inactive)	-0.269 (inactive)	-0.584 (inactive)	0.0435 (inactive)	-0.538 (inactive)	0.0398 (inactive)	-0.46 (inactive)	-0.606	-0.0095
C=C[C@@H](CO)NS(=O)(=O)c1ccc(Br)cc1	1.4	-2.03 (inactive)	1.16 (inactive)	-1.37 (inactive)	0.193 (inactive)	-2.19 (inactive)	1.43 (inactive)	1.16 (inactive)	0.867	-0.215
COc1ccc([Si](C)(C)[C@H]2[C@H](CC(=O)N(CCO)Cc3ccccc3)O[C@@]3(C(=O)N(Cc4ccc(N5C(=O)c6cccc7cccc5c67)cc4)c4ccccc43)[C@@H]2C)cc1	-1.14	1.21 (inactive)	-2.21 (inactive)	-1.51 (inactive)	0.319 (inactive)	2.45 (inactive)	-0.838 (inactive)	-1.02 (inactive)	-2.14	0.177
C[C@]12C(=O)N(CCO)[C@@H]3C(=O)N(c4ccc(Cl)cc4)CC=CC31O[C@@H]1/C=C\CCCOC(=O)C12 (stereo not given in full)	-0.561	0.13 (inactive)	-0.562 (inactive)	-0.141 (inactive)	-0.481 (inactive)	0.556 (inactive)	-1.18 (inactive)	-1.25 (inactive)	-0.184	-0.0746
C=CC[C@]1(C(N)=O)N=C(c2ccc(OCCCO)cc2)O[C@H]1c1ccccc1N=[N+]=[N-]	0.021	-0.925 (inactive)	-0.362 (inactive)	0.315 (inactive)	0.274 (inactive)	1.32 (inactive)	2.12 (inactive)	2 (inactive)	-0.733	0.217
[N-]=[N+]=NCc1ccccc1C[C@@]1(C(=O)NCCN2CCOCC2)N=C(c2ccc(OCCCO)cc2)O[C@@H]1c1ccccc1	-0.419	-2.05 (inactive)	-0.909 (inactive)	0.742 (inactive)	-0.0025 (inactive)	-0.411 (inactive)	0.594 (inactive)	-0.959 (inactive)	-1.02	0.0297
COC(=O)[C@@]1(Cc2ccc(F)cc2)[C@H]2c3cc(C(=O)N4CCCC4)n(Cc4ccc(OC(F)(F)F)cc4)c3C[C@H]2CN1C(=O)c1ccccc1	0.178	0.944 (inactive)	-0.799 (inactive)	-0.132 (inactive)	0.827 (inactive)	0.157 (inactive)	-0.961 (inactive)	-0.678 (inactive)	-0.453	0.0306
CC(C)Cc1ccc(CN2CC[C@@H](NC(=O)c3ccccc3)C2)cc1	-0.375	-7.1 (inactive)	-0.18 (inactive)	0.228 (inactive)	-0.0248 (inactive)	2.05 (inactive)	0.295 (inactive)	0.118 (inactive)	-0.193	-0.135
C=CC[C@]1(C(=O)NCC(O)CO)N=C(c2ccc(OCCCO)cc2)O[C@H]1c1ccccc1CN=[N+]=[N-] (stereo not given in full)	-0.766	-0.432 (inactive)	-1.51 (inactive)	-0.0887 (inactive)	1.27 (inactive)	0.244 (inactive)	-0.363 (inactive)	0.196 (inactive)	-0.566	-0.0136
Cc1ccc(S[C@]2(C(=O)NCc3ccccc3)CC(=O)N(Cc3ccccc3C(F)(F)F)[C@@H]2c2ccc(CO)cc2I)cc1	0.213	-5.1 (inactive)	-2.36 (inactive)	-1.44 (inactive)	-0.239 (inactive)	-1.54 (inactive)	0.506 (inactive)	-0.0277 (inactive)	-1.28	-0.135
CCOC(=O)C[C@H]1[C@H](OC(=O)Cc2ccc3c(c2)OCO3)[C@@H](NC(=O)CC(C)C)c2cc(OCCCO)ccc2N1C(=O)c1ccc2ccccc2n1	0.0081	-1.8 (inactive)	-0.0432 (inactive)	-1.94 (inactive)	-1.53 (inactive)	-0.0738 (inactive)	0.57 (inactive)	-0.0185 (inactive)	-0.255	0.514
COCCOC(=O)N1C(=O)[C@@]2(c3cc(C#CC4=CCCCC4)ccc31)[C@H](c1ccc(O)cc1)N1[C@H](c3ccccc3)[C@H](c3ccccc3)OC(=O)[C@H]1[C@@H]2C(=O)N1CCc2cc(OC)c(OC)cc2C1	0.291	0.0658 (inactive)	-0.671 (inactive)	-0.0425 (inactive)	0.902 (inactive)	0.432 (inactive)	-0.184 (inactive)	-0.119 (inactive)	-0.161	-0.0434
CO[C@H]1O[C@H](CO)[C@@H](OC(=O)Nc2cccc(F)c2)[C@H](OC(=O)c2cc3ccccc3[nH]2)[C@H]1OC(=O)c1cc2ccccc2[nH]1	-2.49	-0.21 (inactive)	-2.63 (inactive)	-0.603 (inactive)	1.1 (inactive)	-0.67 (inactive)	0.181 (inactive)	1.02 (inactive)	-2.46	0.331
O=C1NC(=O)C2C1C=CC(C(O)C1CCCCC1)N2Nc1ccccn1 (stereo not given)	-0.864	0.876 (inactive)	-1.27 (inactive)	0.583 (inactive)	2.68 (inactive)	0.209 (inactive)	-1.02 (inactive)	-0.286 (inactive)	-1.33	-0.0663
COC(=O)C(CC#Cc1ccc2c(c1)[C@]1(C(=O)N2)[C@H](C(=O)NC[C@H](O)c2ccccc2)[C@H]2C(=O)O[C@H](c3ccccc3)[C@H](c3ccccc3)N2[C@@H]1c1ccc(O)cc1)C(=O)OC	0.155	0.455 (inactive)	0.515 (inactive)	-5.06 (inactive)	1.05 (inactive)	0.518 (inactive)	-0.196 (inactive)	-0.556 (inactive)	-0.464	0.076
O=C1O[C@@H](c2ccccc2)[C@@H](c2ccccc2)N2[C@@H](c3ccc(OCCO)cc3)[C@]3(C(=O)Nc4ccc(C#CC5=CCCCC5)cc43)[C@@H](C(=O)Nc3nc4ccccc4s3)[C@H]12	-0.533	1.46 (inactive)	-1.21 (inactive)	-4.05 (inactive)	3.52 (inactive)	2.53 (inactive)	-0.304 (inactive)	0.141 (inactive)	-1	-0.339
CN1C(=O)C2C=CC(C(O)COCc3ccccc3)N(Nc3ccc([N+](=O)[O-])cc3[N+](=O)[O-])C2C1=O (stereo not given)	-0.473	-2.33 (inactive)	-0.407 (inactive)	-0.42 (inactive)	0.558 (inactive)	0.288 (inactive)	-0.143 (inactive)	-0.445 (inactive)	-0.143	0.12
COc1ccc(NN2C(C(O)c3ccc(F)cc3)C=CC3C(=O)N(C4CCCCC4)C(=O)C32)cc1 (stereo not given)	-0.598	0.0789 (inactive)	-0.209 (inactive)	-0.328 (inactive)	1.68 (inactive)	0.816 (inactive)	-0.385 (inactive)	-0.0595 (inactive)	-0.352	-0.0726
O=C1C[C@@](C(=O)NCC(F)(F)F)(c2ccc([N+](=O)[O-])cc2)[C@@H](c2ccc(CO)cc2I)N1CC12CC3CC(CC(C3)C1)C2	-4.52	-1.42 (inactive)	-7.22 (inactive)	-1.13 (inactive)	1.11 (inactive)	-0.355 (inactive)	0.213 (inactive)	1.29 (inactive)	-6.47	-0.0287
C=CCNC(=O)[C@H]1[C@@H]2C(=O)O[C@@H](c3ccccc3)[C@@H](c3ccccc3)N2[C@@H](c2ccc(OCCO)cc2)[C@]12C(=O)N(C(=O)OCCOC)c1ccc(C#CCNC(N)=O)cc12	0.263	1.88 (inactive)	0.31 (inactive)	-0.193 (inactive)	1.45 (inactive)	3.01 (inactive)	1.45 (inactive)	1.24 (inactive)	1.09	0.0313
